Reference: PubChem BioAssay
Inconclusive results are not listed. The source made the active and inactive calls.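 The calls were made as follows, unless noted: active = cell viability at or below a set limit in both duplicate runs, the limit being the all-compound median minus 4 SD (cut at about 23% in these data, passing the limit was not always enough); inconclusive = no clear call, values can overlap the other calls; inactive = the rest.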

Tests used:
[1] = Her2 expression decrease, cell viability multiplex – SKBR3 breast tumor cells, AlphaScreen, ATP viability, primary screen (AID 461;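 active = Her2 level under about 52% in both replicate screens, with viability over 70% of control, limit read from the data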;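 as to Her2 level: lower value means less Her2 protein in the cells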;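 as to viability: percent of carrier control wells set as 100% viability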); conditions: SKBR3 Her2 protein level, 18-24 h, measured here: SKBR3 viability, ATP luminescence, at 10 µM
[2] = target: Receptor tyrosine-protein kinase erbB-2 (Homo sapiens) (UniProt P04626); experiment: as above; conditions: 18-24 h, at 10 µM, stronger effect = lower value
Chain of Receptor tyrosine-protein kinase erbB-2 (Homo sapiens) (P04626 whole entry, looked up): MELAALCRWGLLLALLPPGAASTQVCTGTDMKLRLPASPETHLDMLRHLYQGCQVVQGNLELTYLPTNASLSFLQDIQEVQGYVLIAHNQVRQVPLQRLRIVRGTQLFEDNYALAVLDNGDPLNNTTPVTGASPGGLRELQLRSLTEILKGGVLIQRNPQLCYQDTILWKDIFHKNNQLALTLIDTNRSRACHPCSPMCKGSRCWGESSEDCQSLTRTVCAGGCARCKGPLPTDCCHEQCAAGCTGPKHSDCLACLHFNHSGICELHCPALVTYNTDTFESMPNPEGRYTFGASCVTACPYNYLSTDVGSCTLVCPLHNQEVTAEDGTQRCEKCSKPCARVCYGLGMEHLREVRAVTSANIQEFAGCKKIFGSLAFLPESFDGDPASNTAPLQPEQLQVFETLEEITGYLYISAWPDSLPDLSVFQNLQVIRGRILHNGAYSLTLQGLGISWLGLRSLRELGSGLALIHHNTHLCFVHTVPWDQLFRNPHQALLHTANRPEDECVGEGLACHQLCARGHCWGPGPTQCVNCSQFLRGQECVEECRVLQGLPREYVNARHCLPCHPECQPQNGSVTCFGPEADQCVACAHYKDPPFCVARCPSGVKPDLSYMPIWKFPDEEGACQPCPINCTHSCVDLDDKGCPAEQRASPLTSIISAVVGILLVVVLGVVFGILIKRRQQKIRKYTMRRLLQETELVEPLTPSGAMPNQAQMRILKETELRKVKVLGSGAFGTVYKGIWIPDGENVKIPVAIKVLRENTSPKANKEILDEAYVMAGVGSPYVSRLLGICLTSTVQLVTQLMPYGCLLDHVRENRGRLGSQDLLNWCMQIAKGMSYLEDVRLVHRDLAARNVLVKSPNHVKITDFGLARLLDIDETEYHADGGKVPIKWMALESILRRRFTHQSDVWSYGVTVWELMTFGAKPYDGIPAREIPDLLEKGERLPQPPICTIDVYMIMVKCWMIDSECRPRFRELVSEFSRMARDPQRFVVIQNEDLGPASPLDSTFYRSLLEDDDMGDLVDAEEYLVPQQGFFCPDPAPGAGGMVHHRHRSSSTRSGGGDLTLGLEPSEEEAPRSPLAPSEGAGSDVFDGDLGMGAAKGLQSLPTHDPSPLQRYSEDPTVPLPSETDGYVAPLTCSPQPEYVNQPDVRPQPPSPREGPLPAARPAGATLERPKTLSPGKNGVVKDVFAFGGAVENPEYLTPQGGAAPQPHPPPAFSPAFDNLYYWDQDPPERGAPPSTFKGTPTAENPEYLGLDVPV

[3] = reduced viability of SK-BR-3 breast cancer cells – cell-based, 24 h, human, pilot screen (AID 572;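 active = viability at or below 10% of carrier control in both of two separate runs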;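 also: compound exposure lasted between 18 and 24 h rather than exactly 24 h; 100% = carrier-treated control wells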); conditions: SK-BR-3 viability, CellTiter-Glo luminescence, at 10 µM, stronger effect = lower value
[4] = HUVEC growth inhibition – cell-based, human, primary screen (AID 575;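 active = viability at or below 30% in both replicate assays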;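 also: 100% = median of untreated cell wells with 0.1% DMSO on each plate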); conditions: HUVEC proliferation, CellTiter-Glo luminescence, 72 h; at 10 µM; stronger effect = lower value
[5] = H69AR cell proliferation blockers – human, duplicate replicates, primary screen (AID 580;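 active = viability at or under a set limit in both replicates, limit being median viability minus 3 SD, cut at about 48% in these data, passing the limit was not always enough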;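 also: 100% = mean luminescence of untreated wells and 0% = no signal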); conditions: H69AR lung tumor cells viability, ATP luminescence, 72 h; at 10 µM; stronger effect = lower value
[6] = MRP1 drug-resistance reversers in H69AR cells – cell-based, doxorubicin co-treatment, pilot screen (AID 601;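 active = viability loss from added drug above about 55%, and viability with drug at most 40%, in both replicates, limit read from the data, passing the limit was not always enough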); conditions: CellTiter-Glo, 72 h, at 10 µM; for differential viability (reversal): stronger effect = higher value
[7] = yeast transport mutant growth inhibition pilot in 384-well plates, post-Golgi transport modulator project (AID 636; in the data active = inhibition above about 31%); conditions: absorbance 615 nm, about 18 h, stronger effect = higher value
[8] = growth suppression of yeast trafficking mutant, preliminary HTS, modulators of trafficking downstream of Golgi apparatus project, 1536-format plate, OD 615 nm (AID 637; in the data active = inhibition above about 30%); conditions: yeast transport mutant growth, absorbance 615 nm, 18 h; stronger effect = higher value
[9] = S. cerevisiae growth inhibition in permissive medium (OD615), pilot counter-assay for S. cerevisiae lifespan shortening project, permissive growth control (AID 705;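 active = growth inhibition above 25% in both replicates, a cutoff set 3 SD above the mean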); conditions: OD615, 24 h, at 10 µM, stronger effect = higher value
[10] = S. cerevisiae growth inhibition in restrictive medium, OD615, pilot screen, restrictive growth control, yeast lifespan reduction project (AID 706;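 active = growth inhibition above a set limit, 3 SD over mean compound inhibition, in both replicates, cut at about 43% in these data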;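 also: modified DeaD lifespan yeast strain shifted to restrictive glucose medium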); conditions: OD615, 48 h, at 10 µM, stronger effect = higher value
[11] = doxorubicin toxicity protection in MRP-1 cells – H69AR cells, CellTiter-Glo, duplicate, MRP-1 activator project, pilot screen (AID 807;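 active = viability increase at or above a cutoff of the median across tested compounds plus 3 SD, cut at about 8.5% in these data, passing the limit was not always enough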;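 also: compound pretreatment 18-22 h then 72 h combined with doxorubicin; 0% = doxorubicin alone and 100% = vehicle without doxorubicin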); conditions: H69AR viability with doxorubicin, CellTiter-Glo luminescence; at 10 µM; stronger effect = higher value
[12] = viability of HCT116 without oncogenic beta-catenin – human colon tumor cells, pilot screen (AID 823); conditions: HCT116 beta-catenin knockout viability, CellTiter-Glo, 60 h; at 10 µM; stronger effect = lower value;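 also: 0% = wells killed by 20 µM Hyamine and 100% = untreated DMSO cell wells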
[13] = viability of PTEN-null HCT116 cells – cell-based, HCT116 clonal line, CellTiter-Glo, pilot screen (AID 824;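 active = viability at or below 27.92% in each of two runs, the all-compound median minus 4 SD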;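 also: 0% = 20 µM Hyamine control and 100% = vehicle cell control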); conditions: HCT116 PTEN-deleted viability, 60 h, at 10 µM, stronger effect = lower value
[14] = RAM pathway blockade in budding yeast – dse1pr::URA3 reporter, 5-FOA selection, pilot screen (AID 869;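 active = inhibition over a set limit, the all-compound mean plus 3 SD, in both replicate runs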;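 also: 0% = DMSO wells with no growth and 100% = 10 µM 1-NA-PP1 with full growth; RAM network block rescues cells from 5-FOA so hits raise OD615 growth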); conditions: S. cerevisiae dse1pr::URA3 5-FOA growth, OD615, 2 d; at 10 µM; stronger effect = higher value; strain carries analog-sensitive mutant Cbk1 kinase
[15] = RAM signaling pathway blockade in yeast – S. cerevisiae, Pdr1DBD-CYC8 efflux-inhibited sensitized strain, primary screen (AID 1298;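 active = RAM network inhibition above 8.4% in each of two replicates, 3 SD over the compound average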;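 also: 0% = DMSO untreated cells without growth and 100% = 10 µM 1-NA-PP1 full growth; higher means more yeast growth rescued from 5-FOA killing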); conditions: S. cerevisiae cbk1-as DSE1-URA3 strain, 5-FOA growth OD615, 2 d; at 50 µM; stronger effect = higher value
[16] = H69AR cells + 2 uM doxorubicin, measured here: viability with 2 uM doxorubicin, stronger effect = lower value
[17] = H69AR cells, compound alone cytotoxicity

| Structure (SMILES) | viability [1] [%] | Her2 level [2] | viability [3] | viability [4] | viability [5] | differential viability (reversal) ([6]; H69AR cells + 2 uM doxorubicin) | viability [6, 16] [%] | viability [6, 17] [%] | inhibition [7] | inhibition [8] | growth inhibition [9] | growth inhibition [10] | viability increase [11] | viability [12] | viability [13] | inhibition [14] | RAM network inhibition [15] |
| --- | --- | --- | --- | --- | --- | --- | --- | --- | --- | --- | --- | --- | --- | --- | --- | --- | --- |
| CCN(CC)C(=O)Oc1ccccc1NC(C)=O | 102 | 92% (inactive) | 102% (inactive) | 107% (inactive) | 90.5% (inactive) | -0.19% (inactive) | 90.7 | 90.5 | -5.14% (inactive) | -3% (inactive) | 1.79% (inactive) | -2.54% (inactive) | -0.54% (inactive) | 92.2% (inactive) | 96.1% (inactive) | 0.84% (inactive) | -0.6% (inactive) |
| COc1ccc(C2CC(c3cccc(C)c3)n3ncnc3N2)cc1 (stereo not drawn) | 87.5 | 89% (inactive) | 87.5% (inactive) | 88.8% (inactive) | 91.4% (inactive) | -5.74% (inactive) | 97.2 | 91.4 | 5.6% (inactive) | -9.02% (inactive) | 1.04% (inactive) | 5.56% (inactive) | -1.57% (inactive) | 100% (inactive) | 86.1% (inactive) | 0.22% (inactive) | -0.53% (inactive) |
| O=C(C1CCCN1S(=O)(=O)c1cccc2cccnc12)N1CCn2c1nc1ccccc12 (stereo not drawn) | 100 | 84.5% (inactive) | 100% (inactive) | 64.9% (inactive) | 94.1% (inactive) | 1.47% (inactive) | 92.6 | 94.1 | 0.9% (inactive) | 4.67% (inactive) | -4.09% (inactive) | 4.54% (inactive) | 0.79% (inactive) | 97.4% (inactive) | 101% (inactive) | 0.235% (inactive) | 1.58% (inactive) |
| Cc1noc(/C=C/N(C)C)c1S(=O)(=O)N1CCCC(C(=O)N2CCc3ccccc32)C1 (stereo not drawn) | 104 | 99% (inactive) | 104% (inactive) | 86.3% (inactive) | 89.2% (inactive) | -5.5% (inactive) | 94.7 | 89.2 | -5.2% (inactive) | -0.33% (inactive) | 5.67% (inactive) | -0.63% (inactive) | -0.98% (inactive) | 103% (inactive) | 109% (inactive) | 1.35% (inactive) | 4.08% (inactive) |
| CCOc1ccc(-c2nnc(SCC(=O)N3CCN(c4ccccc4)CC3)o2)cc1 | 103 | 96% (inactive) | 103% (inactive) | 99.5% (inactive) | 86.5% (inactive) | -2.04% (inactive) | 88.5 | 86.5 | -3.73% (inactive) | -3.28% (inactive) | -3.14% (inactive) | 2.85% (inactive) | -0.66% (inactive) | 102% (inactive) | 97.3% (inactive) | 2.71% (inactive) | 3.72% (inactive) |
| CC(CCC(=O)Nc1nncs1)C(=O)O (stereo not drawn) | 124 | 110% (inactive) | 124% (inactive) | 101% (inactive) | 85.9% (inactive) | -0.74% (inactive) | 86.6 | 85.9 | -3.2% (inactive) | 8.33% (inactive) | -8.12% (inactive) | -5.29% (inactive) | 0.04% (inactive) | 108% (inactive) | 95.9% (inactive) | 0.135% (inactive) | -0.05% (inactive) |
| COc1ccccc1N(CC(=O)Nc1cccnc1)S(C)(=O)=O | 94.5 | 108% (inactive) | 94.5% (inactive) | 89.8% (inactive) | 89.3% (inactive) | 1.5% (inactive) | 87.8 | 89.3 | 0.81% (inactive) | -3.28% (inactive) | -5.2% (inactive) | 13.5% (inactive) | -1.31% (inactive) | 103% (inactive) | 97.2% (inactive) | 2.62% (inactive) | 3.47% (inactive) |
| Cc1ccc(C(C)C)c(OCCCN2CC(C)OC(C)C2)c1 (stereo not drawn) | 98.5 | 85% (inactive) | 98.5% (inactive) | 101% (inactive) | 89.4% (inactive) | -9.6% (inactive) | 99 | 89.4 | 75.4% (active) | 27.7% (inactive) | -7.86% (inactive) | -13.4% (inactive) | -2.59% (inactive) | 78.5% (inactive) | 89.3% (inactive) | 0.705% (inactive) | 1.47% (inactive) |
| CC(CC(=O)NC1CCSC1=O)c1ccccc1 (stereo not drawn) | 97 | 87.5% (inactive) | 97% (inactive) | 89.2% (inactive) | 113% (inactive) | 1.77% (inactive) | 111 | 113 | -4.32% (inactive) | 0% (inactive) | 3.53% (inactive) | 6.91% (inactive) | 2.46% (inactive) | 96.5% (inactive) | 95.9% (inactive) | 0.235% (inactive) | 1.17% (inactive) |
